In all, about 69,000 compounds went through this assay and about 8,600 (12%) showed an effect of 50% or more. The full list was thinned out, with strong results kept by preference.
What follows are molecules tested on Plasmodium berghei (assay: Screen against P. berghei liver stage (PbLuc), transformed with Luciferase, at 10uM). Details: tested at 10 uM.
Type: functional, HepG2

SMILES | INHIBITION [%]
CN1CCn2nc(-c3nc4ccccc4n3C)cc2C1 | 36.4
O=C1Nc2ccccc2CNC12CCN(CC1CCNC1)CC2 (centres undefined) | 29.2
COC(=O)CNC(=O)c1sccc1N(C)S(=O)(=O)c1ccc(Cl)cc1 | 20.1
CNC(=O)[C@@H](c1ccccc1)N1CCC[C@H]1C(=O)NCc1cccnc1 | -1.12
COc1cc(C(C)=O)ccc1OCC(=O)N(Cc1ccsc1)C1CC1 | -16
Cn1nccc1CNS(=O)(=O)c1cc(F)ccc1Br | 6.02
Cc1cc(C(=O)N2CCC(Nc3cccnc3)CC2)c(C)s1 | -19.5
c1ccc2sc(N3CCCC4(CCOC4)C3)nc2c1 (centres undefined) | -50.5
COc1ccc2c(OCC(=O)NCC(F)(F)F)ccnc2c1 | -121
CCN1CCO[C@@H]2CN(C(=O)COC3CCCC3)C[C@@H]2C1 | 0.804
CCc1nc(-c2cncnc2C2CCNC2)no1 (centres undefined) | 3.6
CN1CCC(N2CCOC[C@H]2c2nc(C(C)(C)C)c[nH]2)CC1 | 49.5
CCn1nc(C)c(-c2cncn2Cc2ccccc2CN(C)C)c1C | 34.1
Cc1cnn(CC2CCCN2Cc2nccn2C)c1 (centres undefined) | 41.2
CNS(=O)(=O)c1ccc(CNC(=O)NCC2CCCO2)cc1 (centres undefined) | 0.932
CC(NC(=O)CN1C=Nc2ccccc2S1(=O)=O)c1ccccc1 (centres undefined) | -18.5
O=C(NCc1ccccc1-n1cccn1)N1CCC(N2CCCC2)C1 (centres undefined) | 17.4
Cc1ccc2oc(C(=O)N3CCCC(n4nc(C)nc4C)C3)cc2n1 (centres undefined) | -2.95
Cn1nc(CNC(=O)CC#N)c2c1CN(CC1CC1)CC2 | 16.9
Cc1noc(C)c1CNCc1c(C(C)C)nn(C)c1N1CCOCC1 | 34.5
CC(C)(C)CN1CCC(c2nccnc2Nc2cnccn2)CC1 | -0.232
CS(=O)(=O)c1nnc(NC(=O)CCc2cc(F)ccc2F)[nH]1 | 43.7
CCC(C)NC(=O)c1ccn(COc2ccccc2Cl)n1 (centres undefined) | 34.2
O=C(NC[C@H]1OC[C@@H]2CCN(Cc3ccco3)C[C@@H]21)c1ccnnc1 | 6.72
Cc1ccc(OCC(O)CN2CCc3c(ncn3C3CC3)C2)cc1 (centres undefined) | 58.5
CCc1nc2c(N3CCC4(CC3)CC(=O)N(CC)C4)ncnc2o1 | 26.8

SMILES | INHIBITION [%]
CCN(CCC(=O)OC)S(=O)(=O)c1cnc2c(c1)c(C)nn2C | 35.1
O=C(NCCCn1nc2ccccn2c1=O)NC(C1CC1)C1CC1 | 16.3
Oc1cccc(CN2CCN(C3CCc4ccccc4C3)CC2)c1 (centres undefined) | 54.8
Cc1cccc2nc(C(=O)N3CCCC[C@]4(C)NC(=O)CC[C@H]34)cn12 | 22
CS(=O)(=O)NC[C@@H]1OC[C@H]2CN(Cc3ccccc3)CC[C@H]21 | -54.9
CC(C)NC(=O)Cn1cc(OCc2ccc(F)cc2)c(=O)cc1CO | 27.5
c1ccc2c(c1)CC(CNCc1ccncc1)(N1CCCCC1)C2 | 12.3
COCC(=O)NC(Cc1cc(N(C)C)nc(C2CC2)n1)c1ccccc1 (centres undefined) | 51.4
O=C1NC2(CCN(Cc3ccccc3Cl)CC2)CC1c1ccccc1 (centres undefined) | 68.4
O=C(NCc1ccc(OCC2CC2)nc1)c1c(F)cccc1F | -26.8
Cc1ccc(CN2CCC3(CCC(C(=O)N(C)C)O3)CC2)o1 (centres undefined) | -7.28
CC(C)c1noc(CCC(=O)NC(C)c2nnc3n2CCC3)n1 (centres undefined) | 20.6
Cc1ccccc1N1CCN(C(=O)c2ncc(F)cc2F)C(C)C1 (centres undefined) | 33
Cc1cc(C)n(C2CCN(S(C)(=O)=O)CC2)n1 | -0.232
COCCN1CCN(S(C)(=O)=O)Cc2cccnc21 | -0.284
O=C(CN1CCCCC1Cn1cncn1)NCCc1ccc(F)cc1 (centres undefined) | 43.4
Cc1nccn1C1CCCN(C(=O)CCOCC(F)(F)F)C1 (centres undefined) | 1.15
c1csc(CCC2CCCCN2Cc2noc(C3CC3)n2)c1 (centres undefined) | 34.9
Cc1cc(C(N)=O)c2c(Br)cccc2n1 | 53.2
CC(C(=O)NCc1ccc(N2CCCC2)nc1)S(C)(=O)=O (centres undefined) | 45.7
COc1cc(N2CCC(c3nccn3Cc3ccccn3)CC2)ncn1 | 8.97
Cc1ccc(F)cc1-n1c(CCCN2CCOCC2)n[nH]c1=O | 39.4
CN(C)C(=O)CCC[S+]([O-])Cc1ccc(F)c(F)c1 (centres undefined) | 31.5
Cc1nn(C)c(C)c1CC(=O)N1CCc2nnc(N(C)C)cc2C1 | 42.65
CCS(=O)(=O)NC1CCc2c(ccc(=O)n2CC2CC2)C1 (centres undefined) | 35.7
CCOC(=O)N1CCN(C(=O)c2cc(OCC)c3ccoc3c2)CC1 | 58.2

SMILES | INHIBITION [%]
O=C(CN1CCCC1)Nc1c2c(cc3c1CCC3)CCC2 | -3.47
CC(=O)NC1CCCN(C(=O)Nc2nnc(C(C)C)s2)C1 (centres undefined) | 52
Cc1ncc(CN2CCc3c(nc4cc(C5CC5)nn4c3O)C2)n1C | 47.1
Cn1nc(C(=O)N2CCOCC2)c2c1CN(CC1CC1)C2 | 48.4
CCN1CC[C@@]2(C(=O)N3CCOCC3)CCN(C(=O)CC(C)C)CC[C@@H]12 | 11.2
Cc1nnc(SCc2ccccn2)s1 | 44.1
COCCN1C(=O)CO[C@H]2CN(S(=O)(=O)c3ccccc3)C[C@H]21 | -6.3
Fc1ccc(Sc2ccccc2CNC2=NCCN2)cc1 | 83.3
CCN1C(=O)CCC12CCCN(Cc1ccc(F)cc1)CC2 (centres undefined) | -24.5
O=C(c1n[nH]cc1Cl)N1CCCC(n2nnc3cc(F)ccc32)C1 (centres undefined) | 38.8
CC(C)c1nccc(CN(C)Cc2cnn(-c3ccccc3)c2)n1 | 51.7
CC1(C)OC(=O)N(CCCC(=O)c2ccc(F)cc2)C1=O | -4.12
Cn1cc(Cl)cc1C(=O)N1CCN(CCc2cccs2)CC1 | 23.73
Cc1nccn1CCCN1CCC(c2nccn2CC2CCC2)CC1 | 60.2
c1ccc(-c2cc(CNCCCN3CCCCC3)c3nnnn3c2)cc1 | -38.2
Cc1cc(CNC(=O)NC(C)c2ccncc2)no1 (centres undefined) | 11.8
O=C(NCc1noc(C2CCCO2)n1)c1cn2ccsc2n1 (centres undefined) | 25.9
O=C(CCN1CCCC(CC2CC2)(C(=O)O)C1)NC1CCCC1 (centres undefined) | 60.7
O=C1CSc2ccccc2N1Cc1noc(C2CCCO2)n1 (centres undefined) | 7.6
N#Cc1cccnc1N1CCCC(CO)(Cc2cccc(Cl)c2)C1 (centres undefined) | -84
CCN(CC)[C@@H]1CN(Cc2ccc(C)o2)[C@@H]2CCCO[C@H]12 | 63.1
CN(CCCO)c1nc(-c2ccc(C(N)=O)cc2)nc2c1CCNC2 | -3.3
CCOc1ccc(-n2nnc(C(=O)O)c2-c2ccncc2)cc1 | 15
Cc1occc1C(=O)Nc1cccc(C(=O)OCC2CCCN2)c1 (centres undefined) | -24.7
COCCN1CCC(CNC(=O)Nc2ccc(SC(F)(F)F)cc2)C1 (centres undefined) | 66.5
CN(Cc1cccnc1)C1CC2(CCN(c3ccccn3)CC2)C1 | 47.8

SMILES | INHIBITION [%]
Cc1ccc(N2CCO[C@H]3CN(Cc4ccccn4)C[C@H]32)nn1 | 50.9
COCCC1(C(=O)O)CCCN(C(=O)c2cc(C)oc2C)C1 (centres undefined) | 69.9
COc1ccnc(N(C)Cc2ccccc2OC(F)(F)F)n1 | 15.2
Cc1oc(-c2nc(C#N)c(NCC(C)C)o2)cc1S(=O)(=O)N1CCCC1 | 22.6
CCOCc1cnc2n1CCN(C(=O)c1cn(C)c3ccccc13)C2C (centres undefined) | 57.5
CN(Cc1nnc(C2CCC2)o1)C(C(N)=O)c1cccc(F)c1 (centres undefined) | 12.7
c1cncc(C[C@H]2[C@H](N3CCOCC3)CCN2Cc2cccs2)c1 | -7.24
NC(=O)C1CCCN1C1CCN(C(=O)c2ccc3c(c2)OCO3)CC1 (centres undefined) | 19.9
Cc1cccc(S(=O)(=O)NC(=O)CCc2cscn2)c1 | 18.6
CN(C)C(=O)NCC(=O)N1CCCC2(CCC(=O)N(CC3CC3)C2)C1 (centres undefined) | 24.9
CO[C@H]1CCN(S(=O)(=O)c2cccnc2)[C@@H]2CN(CC3CC3)C[C@H]12 | 52
c1ccc(Cc2noc(-c3ccc(NCC4COCCO4)nc3)n2)cc1 (centres undefined) | 12.02
O=C(c1ccsc1)N1C[C@@H]2CCN(c3cccnc3)C[C@@H]2C1 | 77.7
c1cc(CNCC2CNc3ccnn3C2)cc(OC2CCCCC2)n1 (centres undefined) | 40.2
CS(=O)(=O)N1CCCC(C(=O)Nc2cnn(COCC(F)(F)F)c2)C1 (centres undefined) | 4.08
O=C1CC2(CCNCC2)C(=O)N1Cc1ccc(F)cc1 | 16.1
Cc1cccc(NC2CCN(C(=O)Nc3ccc(F)c(F)c3)CC2)n1 | 67.4
O=C(c1cscn1)N1CC[C@@H]2[C@@H]1CCN2CC1CCOCC1 | -41
COCCNC(=O)c1cc(-c2cc[nH]n2)n2ccccc12 | -22.5
COCCc1noc(CN2CC(n3nc(C)cc3C)C2)n1 | -57.4
Cc1nnc(NC(=O)CN2CCc3nn(C)c(=O)cc3C2)s1 | 62.9
O=C(CCN1CCN(c2ccc3nncn3n2)CC1)NC1CCCC1 | -51.5
COCC(C)(C)NC(=O)CC(c1ccccc1)C(F)(F)F (centres undefined) | 29.4
CC(=O)NCC[C@H]1CC(C)(C)Oc2ccccc21 | 18.9
O=C(c1ccc(Cl)o1)N1CCCN(Cc2cscn2)CC1 | 50.4
O=C(N1CCCO1)[C@@]12CCO[C@@H]1CCN(Cc1ccsc1)C2 | 14.5

— ChEMBL document CHEMBL4513216, “Probing the Open Global Health Chemical Diversity Library for Multistage-Active Starting Points for Next-Generation Antimalarials” (ACS Infect Dis, 2020)
